Source: publication PMC4336329 (PLoS ONE, 2015)
Hit rate of the full screen: of about 310,000 compounds, about 14,000 (4.5%) showed an effect of 50% or more. Effects have a minus sign here. Shown is part of a subset that was picked to be rich in strong results.

Biological target: human ether-à-go-go-related gene (hERG) potassium channel (human, UniProt Q12809)
Assay: primary screen, population patch clamp on CHO cells stably expressing hERG; higher = less effect of the substance
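Also: peak tail current of the secondary pulse compared with the same well before compound.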

Sequence of human ether-à-go-go-related gene (hERG) potassium channel (Q12809 whole entry, looked up): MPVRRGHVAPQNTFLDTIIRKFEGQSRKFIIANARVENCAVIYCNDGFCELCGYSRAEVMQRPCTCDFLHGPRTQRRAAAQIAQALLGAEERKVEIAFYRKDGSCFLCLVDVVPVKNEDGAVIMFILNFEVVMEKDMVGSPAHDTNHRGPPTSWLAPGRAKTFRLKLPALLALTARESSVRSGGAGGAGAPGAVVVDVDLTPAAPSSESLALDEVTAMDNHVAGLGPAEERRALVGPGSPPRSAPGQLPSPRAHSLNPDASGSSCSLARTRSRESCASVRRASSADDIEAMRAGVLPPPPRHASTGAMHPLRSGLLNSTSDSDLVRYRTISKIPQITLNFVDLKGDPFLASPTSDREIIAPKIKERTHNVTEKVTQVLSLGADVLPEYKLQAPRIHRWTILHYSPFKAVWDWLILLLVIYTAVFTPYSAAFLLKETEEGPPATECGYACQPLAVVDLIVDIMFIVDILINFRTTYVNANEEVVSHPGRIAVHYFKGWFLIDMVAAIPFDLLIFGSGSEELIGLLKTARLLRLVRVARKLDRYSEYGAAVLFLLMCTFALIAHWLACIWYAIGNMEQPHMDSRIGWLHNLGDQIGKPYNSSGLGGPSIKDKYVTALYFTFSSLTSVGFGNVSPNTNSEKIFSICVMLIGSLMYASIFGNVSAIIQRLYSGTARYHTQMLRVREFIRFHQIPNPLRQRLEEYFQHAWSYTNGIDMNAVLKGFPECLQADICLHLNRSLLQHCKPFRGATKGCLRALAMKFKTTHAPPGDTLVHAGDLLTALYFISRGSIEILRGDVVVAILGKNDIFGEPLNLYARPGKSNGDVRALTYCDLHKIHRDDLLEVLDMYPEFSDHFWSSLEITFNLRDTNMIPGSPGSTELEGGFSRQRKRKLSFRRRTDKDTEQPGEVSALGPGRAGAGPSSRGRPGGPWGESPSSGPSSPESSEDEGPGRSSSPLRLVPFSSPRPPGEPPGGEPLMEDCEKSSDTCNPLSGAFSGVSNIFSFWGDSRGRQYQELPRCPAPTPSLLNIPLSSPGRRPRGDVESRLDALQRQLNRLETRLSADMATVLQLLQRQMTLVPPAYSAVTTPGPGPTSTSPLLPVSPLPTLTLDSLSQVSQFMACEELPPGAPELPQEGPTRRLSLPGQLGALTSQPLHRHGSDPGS

Compound	hERG current change (%, negative = inhibition) at 10uM [%]
Cc1ccc(-c2[nH]ncc2C(=O)c2ccc(Br)cc2)c(O)c1	-9.43
Cn1c(Cl)c(/C=N/OC(=O)c2ccc(Cl)cc2)c2ccccc21	-5.13
CCCCN(C)CCCNC(=O)C1CCC(CNS(=O)(=O)c2c(C)cc(C)cc2C)CC1 (centres unmarked)	-77.3
COc1cccc(Nc2cc(N3CCOCC3)c3nonc3c2[N+](=O)[O-])c1	-8.87
Cc1cc(C)nc(-n2nc(C)cc2NC(=O)CN2CCc3ccccc3C2)n1	-68.7
COc1ccccc1NC(=O)c1cc2c(CO)cnc(C)c2oc1=Nc1ccc(OC)c(OC)c1	13.3
CCc1nc(N=Nc2c(O)[nH]c3ccccc23)c2c3c(sc2n1)CCC3	13.7
CC1(C)Cc2nc(N3CCOCC3)c(C#N)cc2CO1	7.25
COc1cc2c3c(c1)/C(=C1/SC(=S)NC1=O)C(=O)N3C(C)(C)C=C2C	2.71
CCN1CCN(CCOc2ccc(Cl)cc2)CC1.O=C(O)C(=O)O	-34.3
O=C(Cn1c(SCC(=O)NC2CCCC2)nnc1-c1ccncc1)Nc1ccc2c(c1)OCO2	-11.7
CC(C)c1nnc(NC(=O)C2CCCN2S(=O)(=O)c2ccc(Cl)cc2)s1 (centres unmarked)	7.71
Cc1cccc(OCC(=O)N2CCN(Cc3ccc4c(c3)OCO4)CC2)c1.O=C(O)C(=O)O	-16.7
c1ccc(C(c2ccccc2)c2noc(CN3CCN(CC4CC4)CC3)n2)cc1	-61.6
CC(=O)Nc1cccc(C(=O)/C=C/c2ccc(F)cc2)c1	-31.1
Cc1ccc(CN2CCN(Cc3c(C)nn(C(C)C)c3C)CC2CCO)o1 (centres unmarked)	-7.24
CCOc1ccc(C2=Nn3cnnc3SC2)cc1	-14.8
CSc1cccc(NC(=S)NCCCN2CCN(c3ccc(F)cc3)CC2)c1	-66.7
COc1cc(C(=O)NCC(=O)N/N=C/c2c(C)[nH]c3ccccc23)cc(OC)c1OC	15.7
COc1ccccc1CC1C(=O)C2CCN1CC2 (centres unmarked)	14.5
O=C1C(=Cc2ccco2)C(=O)c2ccccc21	8.17
C=CCNC(=O)/C=C/c1cccs1	16.4

Compound	hERG current change (%, negative = inhibition) at 10uM [%]
CC(C)Cn1c(O)c2ccc(C(=O)N=NC(=O)c3cccnc3)cc2c1O	17
CCCN1CCN(C(=O)Nc2ccc(OCC)cc2)CC1	-1.93
CCc1ccc(NC(=O)c2ccc3c(=O)n4c(nc3c2)CCCCC4)cc1	-46.8
CCOc1ccc(N=Cc2c(O)c3ccccc3oc2=O)cc1	3.29
N#Cc1ccc(COC(=O)CC(NC(N)=O)c2ccc(Cl)cc2)cc1 (centres unmarked)	-59.9
COc1ccc(Cc2nnc(NS(C)(=O)=O)s2)cc1	3.9
COc1ccc(OC2C(=O)N(Cc3ccc4c(c3)OCO4)C2c2sccc2C)cc1 (centres unmarked)	-5.31
O=C1CCC(C(=O)OCC(=O)N2N=C3/C(=C/c4ccccc4)CCCC3C2c2ccccc2)N1 (centres unmarked)	-70.3
COc1ccc(NC(=O)Nc2ncn(Cc3cccc(C(F)(F)F)c3)n2)cc1OC	-32.5
Cc1ccc(C(=O)Oc2ccc(C(=S)N3CCOCC3)cc2)cc1	-7.84
CCc1ccc(-c2nc(CN3CCCC(C(=O)O)C3)c(C)o2)cc1 (centres unmarked)	14.2
COc1ccc(NC(=O)COc2ccc(CNCCCN3CCOCC3)cc2OC)cc1.Cl	0.185
CN(C)CCNc1ncnc2oc(-c3ccccc3)c(-c3ccccc3)c12	-60.7
O=C(c1ccc([N+](=O)[O-])o1)N(Cc1nnc(-c2ccccc2Cl)o1)C1CC1	-20.9
N=C1C(c2nc(-c3ccc(Cl)cc3)cs2)=C(O)CN1NC(=O)c1ccc(O)cc1	4.02
O=C(NCC1CCCO1)c1ccccc1NS(=O)(=O)c1cccs1 (centres unmarked)	-5.56
Cc1ccc(C(=O)Cn2c(=N)n(CCN3CCOCC3)c3ccccc32)cc1.[Br-]	-59.9
O=C(CN1CCCCC1)Nc1ccccc1NC(=O)CN1CCCCC1	3.83
CCOC(=O)c1cc(-c2nnc(SCC(=O)Nc3ccc(F)cc3)o2)c(C)nc1C	7.9
O=C(c1ccco1)N1CCN(c2ccc(F)cc2)CC1	-0.235
O=C1c2ccccc2C(=O)N1CCCc1cn(C[C@H]2CC[C@@H]([C@@H]3CC[C@H](Cn4cc(CCCN5C(=O)c6ccccc6C5=O)nn4)O3)O2)nn1	-23.8
COc1cc(C(O)CN)ccc1O.Cl (centres unmarked)	3.21
